# Measured values taken from ChEMBL document CHEMBL3988442, “University of Dundee, Small-Polar-MMV Screening Library” (2021).
# The campaign covered roughly 66,000 compounds. About 960 (1.5%) showed an effect of 50% or more. What follows is part of a selection rich in strong results, with near analogues and random picks from the rest.
# Test system: Trypanosoma brucei
# Assay: Trypanosoma brucei 72 hour study
# Assay type: functional, organism-based
# Parameters: scale not given: in the data most compounds retested in dose-response had high values
smiles,measurement,setting,value
CCn1nc(C)c2nc(C)nc(NC3CCCC3)c21,Percent Effect,"30 µM, 30.03 µM",-3.661%
CCn1c(NCc2ccccc2)nc2c(C)nn(C)c2c1=O,Percent Effect,"30.3 µM, […]",-7.911%
Cc1nn(C)c2c(=O)n(C(C)C)c(NCCc3ccccc3)nc12,Percent Effect,"30.3 µM, […]",4.366%
CCc1nc(NCCCn2cccn2)c2c(n1)c(C)nn2CC,Percent Effect,"30.3 µM, […]",-16.86%
CCCc1nc(NCCCO)c2c(n1)c(C)nn2CC,Percent Effect,"30 µM, 30.03 µM",38.76%
CCn1nc(C)c2nc(C(C)C)nc(NCCc3ccc(O)cc3)c21,Percent Effect,"30.3 µM, […]",39.22%
CCn1nc(C)c2nc(C)nc(NCCc3ccc(C)cc3)c21,Percent Effect,"30.3 µM, […]",100.2%
CCn1nc(C)c2nc(C)nc(NCCCn3cccn3)c21,Percent Effect,"30.3 µM, […]",-1.841%
CCCc1nc(NCCc2ccccc2)c2c(n1)c(C)nn2CC,Percent Effect,"30.3 µM, […]",99.68%
COc1cccc(CN2C[C@@H]3CC[C@@](O)(c4ccccn4)[C@@H]3C2)c1OC.O=C(O)CC(O)(CC(=O)O)C(=O)O,Percent Effect,"30.3 µM, […]",-12.48%
CC(=O)N1[C@H](CN(C)C)C[C@@H]2CN(C(=O)Cc3cccs3)CC[C@@H]21.O=C(O)C(F)(F)F,Percent Effect,"30.3 µM, […]",-71.88%
Cn1cccc1C(=O)N[C@H]1CN(Cc2ccoc2)[C@@H]2CCCO[C@H]12.O=C(O)C(F)(F)F,Percent Effect,"30.3 µM, […]",-1.992%
Cc1cccc(CN2CCc3ncnc(NC4CCC4)c3CC2)n1.O=C(O)C(F)(F)F.O=C(O)C(F)(F)F,Percent Effect,"30 µM, 30.03 µM",-15.74%
Cc1cc(C(=O)N2CC[C@H]3C[C@H](c4ccncn4)O[C@@H]3C2)no1,Percent Effect,"30 µM, 30.03 µM",-17.17%
CN(Cc1cccnc1)Cc1cncc2c1CCN(Cc1ccoc1)C2.Cl.Cl.Cl,Percent Effect,"30.3 µM, […]",-64.05%
O=C(O)C(F)(F)F.c1cc(CN2C[C@H](OCC3CCOCC3)[C@H]3COC[C@H]32)co1,Percent Effect,"30.3 µM, […]",-13.64%
Cc1ccc(S(=O)(=O)N2CC[C@H]3CO[C@H](CN(C)C)[C@H]3C2)cc1.O=C(O)C(F)(F)F,Percent Effect,"30 µM, 30.03 µM",-6.145%
Cc1ccc(CN2CCC3(CC2)NC(=O)CC3c2ccncc2)cc1C.O=C(O)C(F)(F)F.O=C(O)C(F)(F)F (stereo unspecified),Percent Effect,"30 µM, 30.03 µM",-19.59%
Fc1ccc(-c2nc(CN3CCOC(Cn4cccn4)C3)co2)cc1 (stereo unspecified),Percent Effect,"30.3 µM, […]",15.69%
COc1cc(OC)cc(-c2cc(CN)nc3ccnn23)c1.Cl,Percent Effect,"30.3 µM, […]",0.9349%
Cc1ccc(CN2Cc3ccnn3CC(C(=O)NCC3CC3)C2)o1.O=C(O)C(F)(F)F.O=C(O)C(F)(F)F (stereo unspecified),Percent Effect,"30.3 µM, […]",-12.67%
Cc1cccc(-c2noc(CN3CCOC(Cn4cccn4)C3)n2)c1 (stereo unspecified),Percent Effect,"30.3 µM, […]",7.086%
CCCc1nc(NCCCOCC)c2c(n1)c(C)nn2CC,Percent Effect,"30.3 µM, […]",-18.63%
CCCc1nc(NCCOC)c2c(n1)c(C)nn2CC,Percent Effect,"30.3 µM, […]",-10.53%
CCCc1nc(NCCCOC)c2c(n1)c(C)nn2CC,Percent Effect,"30.3 µM, […]",88.3%
CCOc1ncccc1CNC(=O)NCC(O)c1ccccc1OC (stereo unspecified),Percent Effect,10 µM,-66.27%
COc1c(C)cc(CNCc2ccnc(N3CCOCC3)c2)cc1C.Cl,Percent Effect,"30.3 µM, […]",15.01%
same,Percent Effect,"10 mM, 10 mM as filed; unlikely as a test dose",-23.82%
COc1ccc(CNC(C)c2ccc(Cl)c(Cl)c2)c(OC)c1OC (stereo unspecified),Percent Effect,"30 µM, 30.03 µM",20.68%
Cc1cc2nc(-c3ccccc3)cc(NCC3CCS(=O)(=O)C3)n2n1 (stereo unspecified),Percent Effect,"30.3 µM, […]",6.285%
c1ccc(-c2cc(NCCCC3CCOC3)n3nccc3n2)cc1 (stereo unspecified),Percent Effect,"30.3 µM, […]",35.81%
Cc1cc2nc(-c3ccccc3)cc(NCC3CCCOC3)n2n1 (stereo unspecified),Percent Effect,"30.3 µM, […]",87.98%
COc1cccc(C(NCc2ccc(SC)cc2)c2nccn2C)c1 (stereo unspecified),Percent Effect,10 µM,-34.89%
CCOCC1CN(Cc2cccs2)Cc2nn(C)cc21.O=C(O)C(F)(F)F (stereo unspecified),Percent Effect,"30 µM, 30.03 µM",-3.631%
CCN(CC1CN(Cc2nc(C3CC3)no2)CCO1)c1cccnn1 (stereo unspecified),Percent Effect,"30 µM, 30.03 µM",37.04%
CSc1ccc(C(=O)N2CCCC(Nc3ccc(F)cc3)C2)cc1 (stereo unspecified),Percent Effect,"30 µM, 30.03 µM",63.86%
COC(=O)c1ccc(C(=O)N2CCCC(Nc3ccc(F)cc3)C2)cc1 (stereo unspecified),Percent Effect,"30 µM, 30.03 µM",-14.97%
Cc1ccc(C(=O)N2CCCC(Nc3ccc(F)cc3)C2)cc1 (stereo unspecified),Percent Effect,"30 µM, 30.03 µM",-28.83%
CN(C)C(=O)COC[C@]12COC[C@H]1CN(CCc1ccccc1)C2.O=C(O)C(F)(F)F,Percent Effect,"30.3 µM, […]",-48.5%
Cc1nc(CN2CCOC(CNc3cccnn3)C2)cs1 (stereo unspecified),Percent Effect,"30 µM, 30.03 µM",-27.36%
c1ccc(-c2nc(CNCC3CCCN3c3cccnn3)co2)cc1 (stereo unspecified),Percent Effect,"30.3 µM, […]",97.98%
CCc1nc(CN2CCOC(CNc3cccnn3)C2)cs1 (stereo unspecified),Percent Effect,"30.3 µM, […]",-0.3167%
CC(C)CCc1nc(CNCC2CCCN2c2cccnn2)cs1 (stereo unspecified),Percent Effect,"30.3 µM, […]",99.06%
CC(C)c1nc(CNCC2CCCN2c2cccnn2)cs1 (stereo unspecified),Percent Effect,"30.3 µM, […]",100.4%
Cc1nc(CNCC2CCCN2c2cccnn2)cs1 (stereo unspecified),Percent Effect,"30 µM, 30.03 µM",-9.671%
c1ccc(-c2nnc(CNCC3CCCN3c3cccnn3)o2)cc1 (stereo unspecified),Percent Effect,"30 µM, 30.03 µM",-41.79%
CC(C)c1nc(CN2CCOC(CNc3cccnn3)C2)cs1 (stereo unspecified),Percent Effect,"30.3 µM, […]",100.6%
c1cnnc(N2CCCC2CNCc2csc(-c3ccco3)n2)c1 (stereo unspecified),Percent Effect,"30.3 µM, […]",17.07%
CN(Cc1coc(-c2ccccc2)n1)CC1CCCN1c1cccnn1 (stereo unspecified),Percent Effect,"30 µM, 30.03 µM",-1.174%
CCc1nc(CNCC2CCCN2c2cccnn2)cs1 (stereo unspecified),Percent Effect,"30.3 µM, […]",4.558%
CCCc1nc(CNCC2CCCN2c2cccnn2)cs1 (stereo unspecified),Percent Effect,"30.3 µM, […]",34.1%
